Among the data in PubChem BioAssay (NCI) are growth inhibition values, retold here.

The panel holds about 79,000 compounds, 15% with a hit somewhere; the sample as a whole holds those more often. Unmarked numbers belong to inactive results. The source made the active and inactive calls. Rule as the data show it: active = growth inhibition above about 70%; inactive = the rest.

Test [1] in a line: NCI Yeast Anticancer Drug Screen. Data for the rad50 strain (AID 155).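 Also: 0% = growth of vehicle-only cultures of the same strain.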 The note with it: S. cerevisiae rad50 strain growth inhibition, active compounds read high. Put shortly: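 Compounds were tested on a yeast strain with an engineered DNA damage repair alteration; the reported value is growth inhibition normalised to vehicle treatment.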
Test [2] in a line: NCI Yeast Anticancer Drug Screen. Data for the mec2-1 strain (AID 157). The note with it: S. cerevisiae mec2-1 strain, active compounds read high. Put shortly: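 Using mec2-1 yeast: add compound, measure growth, express inhibition versus vehicle-treated cultures.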
Test [3] is described as follows: NCI Yeast Anticancer Drug Screen. Data for the sgs1 mgt1 strain (AID 161).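 Also: 0% = growth of cultures given vehicle only.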 The note with it: S. cerevisiae sgs1 mgt1 strain, active compounds read high. The gist of the method: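 Compounds are added to genetically altered yeast, and growth is compared with cultures given vehicle alone to give percent inhibition.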
A short description of test [4]: NCI Yeast Anticancer Drug Screen. Data for the cln2 rad14 strain (AID 165).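 Also: 0% = growth equal to vehicle treated cultures.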 Conditions: S. cerevisiae cln2 rad14 strain, active compounds read high. Put shortly: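 Yeast strain cln2 rad14, bearing defects in cell cycle control and DNA repair, serves as the test system; values reflect growth inhibition compared with vehicle.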
Test [5] can be described thus: NCI Yeast Anticancer Drug Screen. Data for the bub3 strain (AID 167). Conditions: S. cerevisiae bub3 mutant strain, active compounds read high. The gist of the method: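 Growth of a checkpoint-deficient yeast mutant is measured after compound exposure. Values represent inhibition relative to vehicle.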
Test [6] is described as follows: NCI Yeast Anticancer Drug Screen. Data for the mlh1 rad18 strain (AID 175). The note with it: S. cerevisiae mlh1 rad18 strain growth inhibition, active compounds read high. The gist of the method:
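Steps: expose repair-defective yeast to compound; measure growth; express inhibition against vehicle-treated controls.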

[7] abbreviates: at 5.0 µM (retest, dose inferred, filed as 0.5).
Setting [8] is: at 50.0 µM (retest, dose inferred, filed as 5.0).

As for `C/C(=N\O)c1ccc2cc(Br)c3ccccc3c2c1`, the growth inhibition was 12% in test [1] (setting [7]); 98% (active) in test [1] (setting [8]); 96.2% (active) in test [1] (at 50.0 µM); 1% in test [2] (setting [7]); 98% (active) in test [2] (setting [8]); 97.4% (active) in test [2] (at 50.0 µM). Besides, the growth inhibition is -1% in test [3] (setting [7]); 98% (active) in test [3] (setting [8]); 98% (active) in test [3] (at 50.0 µM); -20% in test [4] (setting [7]); 96% (active) in test [4] (setting [8]); 96% (active) in test [4] (at 50.0 µM). The growth inhibition in test [5] (setting [7]) is 8%; in test [5] (setting [8]), 98% (active); in test [5] (at 50.0 µM), 95.5% (active); in test [6] (setting [7]) it was 3%; in test [6] (setting [8]), 98% (active); in test [6] (at 50.0 µM), 96.7% (active).

Consider `C#CC(=O)OCC#CCOC(=O)C#C`, for which the growth inhibition was 3% in test [1] (setting [7]); 77% (active) in test [1] (setting [8]); 97.5% (active) in test [1] (at 50.0 µM); 0% in test [2] (setting [7]); 95% (active) in test [2] (setting [8]); 98.5% (active) in test [2] (at 50.0 µM). The growth inhibition was -9% in test [3] (setting [7]); 83% (active) in test [3] (setting [8]); 78.2% (active) in test [3] (at 50.0 µM); -7% in test [4] (setting [7]); 15% in test [4] (setting [8]); 49.2% in test [4] (at 50.0 µM). Besides, the growth inhibition in test [5] (setting [7]) was 1%; in test [5] (setting [8]) it was 76% (active); in test [5] (at 50.0 µM), 92.2% (active); in test [6] (setting [7]), 5%; in test [6] (setting [8]), 96% (active); in test [6] (at 50.0 µM), 96% (active).

As to `O=C(Nc1cccc(C(F)(F)F)c1)C(Cl)=C(Cl)Cl`, the growth inhibition was 12% in test [1] (setting [7]); 99% (active) in test [1] (setting [8]); 98.5% (active) in test [1] (at 50.0 µM); -1% in test [2] (setting [7]); 98% (active) in test [2] (setting [8]); 98.8% (active) in test [2] (at 50.0 µM). Moreover, the growth inhibition in test [3] (setting [7]) was 0%; in test [3] (setting [8]), 98% (active); in test [3] (at 50.0 µM) it was 98.5% (active); in test [4] (setting [7]), -8%; in test [4] (setting [8]), 99% (active); in test [4] (at 50.0 µM), 97.8% (active). Moreover, the growth inhibition was 0% in test [5] (setting [7]); 98% (active) in test [5] (setting [8]); 98.5% (active) in test [5] (at 50.0 µM); -2% in test [6] (setting [7]); 99% (active) in test [6] (setting [8]); 98.7% (active) in test [6] (at 50.0 µM).

`CC(C)N(C(=O)C12C3C4C5(C#N)C3C1(C#N)C5C42I)C(C)C` (stereo not given): the growth inhibition in test [1] (setting [7]) was 41%; in test [1] (setting [8]) it was 41%; in test [1] (at 50.0 µM), 82% (active); in test [2] (setting [7]) it was 22%; in test [2] (setting [8]), 22%; in test [2] (at 50.0 µM), 48%. Also, the growth inhibition is 13% in test [3] (setting [7]); 13% in test [3] (setting [8]); 31.6% in test [3] (at 50.0 µM); 12% in test [4] (setting [7]); 12% in test [4] (setting [8]); 68.5% in test [4] (at 50.0 µM). Further, the growth inhibition in test [5] (setting [7]) is 17%; in test [5] (setting [8]), 17%; in test [5] (at 50.0 µM), 91.5% (active); in test [6] (setting [7]), 11%; in test [6] (setting [8]), 11%; in test [6] (at 50.0 µM) it was 46.4%.

On to `Cc1c(Cl)cccc1NC(=O)/C(Cl)=C(\Cl)C(=O)O`, for which the growth inhibition in test [1] (setting [7]) was -1%; in test [1] (setting [8]), 33%; in test [1] (at 50.0 µM) it was 99.5% (active); in test [2] (setting [7]) it was -1%; in test [2] (setting [8]) it was 41%; in test [2] (at 50.0 µM) it was 99.8% (active). For the same compound, the growth inhibition is 1% in test [3] (setting [7]); 74% (active) in test [3] (setting [8]); 99.7% (active) in test [3] (at 50.0 µM); 1% in test [4] (setting [7]); 3% in test [4] (setting [8]); 99.3% (active) in test [4] (at 50.0 µM). In addition, the growth inhibition in test [5] (setting [7]) is -3%; in test [5] (setting [8]), 18%; in test [5] (at 50.0 µM) it was 99.7% (active); in test [6] (setting [7]), -6%; in test [6] (setting [8]) it was 39%; in test [6] (at 50.0 µM), 99.5% (active).

Take `COc1cc(OC)c(C(=O)[O][Sn]([c]2ccccc2)([c]2ccccc2)[c]2ccccc2)cc1OC`: the growth inhibition is 100% (active) in test [1] (setting [7]); 98% (active) in test [1] (setting [8]); 98.4% (active) in test [1] (at 50.0 µM); 100% (active) in test [2] (setting [7]); 100% (active) in test [2] (setting [8]); 96.3% (active) in test [2] (at 50.0 µM). In addition, the growth inhibition was 99% (active) in test [3] (setting [7]); 99% (active) in test [3] (setting [8]); 97.3% (active) in test [3] (at 50.0 µM); 99% (active) in test [4] (setting [7]); 99% (active) in test [4] (setting [8]); 90.5% (active) in test [4] (at 50.0 µM). The growth inhibition in test [5] (setting [7]) is 96% (active); in test [5] (setting [8]) it was 99% (active); in test [5] (at 50.0 µM), 96.1% (active); in test [6] (setting [7]) it was 99% (active); in test [6] (setting [8]), 100% (active); in test [6] (at 50.0 µM) it was 96.7% (active).

As for `ONC(=Nc1ccccc1)c1ccccc1`, the growth inhibition in test [1] (setting [7]) is -137%; in test [1] (setting [8]) it was 73% (active); in test [1] (at 50.0 µM), 95.4% (active); in test [2] (setting [7]), -42%; in test [2] (setting [8]), 47%; in test [2] (at 50.0 µM), 98.3% (active). The growth inhibition in test [3] (setting [7]) was -55%; in test [3] (setting [8]), 78% (active); in test [3] (at 50.0 µM), 96.3% (active); in test [4] (setting [7]) it was -58%; in test [4] (setting [8]), 86% (active); in test [4] (at 50.0 µM), 96.6% (active). The growth inhibition in test [5] (setting [7]) was -66%; in test [5] (setting [8]) it was 35%; in test [5] (at 50.0 µM), 95.2% (active); in test [6] (setting [7]), -120%; in test [6] (setting [8]), 75% (active); in test [6] (at 50.0 µM), 97.9% (active).

For the compound `CN1C(=O)CCC2[C@@H]3CC=C4C[C@@H](O)CC[C@]4(C)C3CC[C@@]21C` (stereo not given in full), the growth inhibition was -3% in test [1] (setting [7]); 27% in test [1] (setting [8]); 16.4% in test [1] (at 50.0 µM); 0% in test [2] (setting [7]); 11% in test [2] (setting [8]); 0.3% in test [2] (at 50.0 µM). Moreover, the growth inhibition in test [3] (setting [7]) is 1%; in test [3] (setting [8]), 59%; in test [3] (at 50.0 µM), 69.8%; in test [4] (setting [7]) it was 10%; in test [4] (setting [8]), 13%; in test [4] (at 50.0 µM), 28.8%. Besides, the growth inhibition was 22% in test [5] (setting [7]); 66% in test [5] (setting [8]); 57.7% in test [5] (at 50.0 µM); -7% in test [6] (setting [7]); 16% in test [6] (setting [8]); 70.8% (active) in test [6] (at 50.0 µM).

As to `C=C1CC2(CCOc3ccccc32)OC1=O` (stereo not given), the growth inhibition in test [1] (setting [7]) is 6%; in test [1] (setting [8]), 70% (active); in test [1] (at 50.0 µM) it was 80.5% (active); in test [2] (setting [7]) it was 17%; in test [2] (setting [8]), 91% (active); in test [2] (at 50.0 µM), 89.1% (active). In addition, the growth inhibition in test [3] (setting [7]) is 12%; in test [3] (setting [8]) it was 92% (active); in test [3] (at 50.0 µM) it was 95% (active); in test [4] (setting [7]), 5%; in test [4] (setting [8]), 60%; in test [4] (at 50.0 µM) it was 18.6%. Also, the growth inhibition in test [5] (setting [7]) is 4%; in test [5] (setting [8]) it was 86% (active); in test [5] (at 50.0 µM), 88.3% (active); in test [6] (setting [7]), 17%; in test [6] (setting [8]), 89% (active); in test [6] (at 50.0 µM) it was 91% (active).

In the case of `CCCCC1(C(O)CC)Sc2ccccc2N1C` (stereo not given), the growth inhibition in test [1] (setting [7]) is -7%; in test [1] (setting [8]) it was 24%; in test [1] (at 50.0 µM), 31.8%; in test [2] (setting [7]), 2%; in test [2] (setting [8]) it was 82% (active); in test [2] (at 50.0 µM) it was 41.5%. In addition, the growth inhibition in test [3] (setting [7]) was -2%; in test [3] (setting [8]), 83% (active); in test [3] (at 50.0 µM), 50.6%; in test [4] (setting [7]), 1%; in test [4] (setting [8]) it was 36%; in test [4] (at 50.0 µM) it was 65.9%. Also, the growth inhibition in test [5] (setting [7]) was -14%; in test [5] (setting [8]) it was 67%; in test [5] (at 50.0 µM), 61.6%; in test [6] (setting [7]) it was -12%; in test [6] (setting [8]) it was 90% (active); in test [6] (at 50.0 µM), 56%.
